Consider 16 molecules from PubChem BioAssay.

The source made the active and inactive calls.

For test [1], the system named is Plasmodium falciparum Sir2 (PF13_0152, Sir2A). The experiment in a line: pfSir2 binders on small-molecule microarrays, primary screen, biochemical, small-molecule microarray, 635 nm fluorescence (AID 1098).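 Further: score merges spot fluorescence intensity with its signal-to-noise ratio.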 The settings on record: small-molecule microarray binding, fluorescence 635 nm; higher = more signal.
Test [2] is described as follows: small-molecule microarray binders of probe aDKK1, primary screen, biochemical, biotinylated probe, 635/667 nm fluorescence (AID 1099).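 Further: score merges 667nm spot fluorescence with signal to noise across triplicate slides; reference of the scale not given here.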 The settings on record: higher = more signal.
The nature of test [3]: small-molecule microarray binders of probe aCHRDL2, primary screen, biochemical, biotinylated probe, 635/667 nm fluorescence (AID 1100). To be noted: higher = more signal.
Test [4] is described as follows: splicing luciferase reporter signal modulators, primary screen, spliceosome inhibition project, cell-based, HEK293, splice +/- reporter (AID 1101).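 Further: HEK293 cells carrying a splicing-competent luciferase reporter gene; test concentration not given here.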 To be noted: luminescence, 24 h, higher = more signal, called active from +8 up or from −8 down. In general terms: In a reporter assay the amount or activity of a reporter protein is the signal.
In test [5] the target is Fibroblast growth factor 10 (Homo sapiens) (UniProt O15520). Kind of test: FGF10 binders on small-molecule microarrays, primary screen, biochemical, small-molecule microarray, 635 nm fluorescence (AID 1102). The settings on record: FGF10 binding, fluorescence 635 nm, higher = more signal.
Fibroblast growth factor 10 (Homo sapiens), sequence (O15520 whole entry, looked up): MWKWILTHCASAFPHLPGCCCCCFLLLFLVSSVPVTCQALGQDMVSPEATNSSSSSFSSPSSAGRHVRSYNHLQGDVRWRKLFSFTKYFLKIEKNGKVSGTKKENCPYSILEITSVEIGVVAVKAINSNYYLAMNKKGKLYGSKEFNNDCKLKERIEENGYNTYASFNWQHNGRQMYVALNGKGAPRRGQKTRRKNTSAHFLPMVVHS
For test [6], the system named is glycogen synthase kinase-3 (GSK3A per assay name; protocol says GSK3B). The experiment in a line: GSK3 binders on small-molecule microarrays, primary screen, biochemical, small-molecule microarray, 635 nm fluorescence, GSK3A (AID 1103). Further: the record names both GSK3A and GSK3B. The settings on record: small-molecule microarray binding, fluorescence 635 nm; higher = more signal.
The target of test [7] is Epidermal growth factor receptor (Homo sapiens) (UniProt P00533). The experiment in a line: EGFR binders on small-molecule microarrays, primary screen, biochemical, small-molecule microarray, 635 nm fluorescence (AID 1104).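 Further: score merges 667 nm emission intensity with spot signal to noise over triplicate slides.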 To be noted: EGFR binding, higher = more signal.
Epidermal growth factor receptor (Homo sapiens), sequence (P00533 whole entry, looked up): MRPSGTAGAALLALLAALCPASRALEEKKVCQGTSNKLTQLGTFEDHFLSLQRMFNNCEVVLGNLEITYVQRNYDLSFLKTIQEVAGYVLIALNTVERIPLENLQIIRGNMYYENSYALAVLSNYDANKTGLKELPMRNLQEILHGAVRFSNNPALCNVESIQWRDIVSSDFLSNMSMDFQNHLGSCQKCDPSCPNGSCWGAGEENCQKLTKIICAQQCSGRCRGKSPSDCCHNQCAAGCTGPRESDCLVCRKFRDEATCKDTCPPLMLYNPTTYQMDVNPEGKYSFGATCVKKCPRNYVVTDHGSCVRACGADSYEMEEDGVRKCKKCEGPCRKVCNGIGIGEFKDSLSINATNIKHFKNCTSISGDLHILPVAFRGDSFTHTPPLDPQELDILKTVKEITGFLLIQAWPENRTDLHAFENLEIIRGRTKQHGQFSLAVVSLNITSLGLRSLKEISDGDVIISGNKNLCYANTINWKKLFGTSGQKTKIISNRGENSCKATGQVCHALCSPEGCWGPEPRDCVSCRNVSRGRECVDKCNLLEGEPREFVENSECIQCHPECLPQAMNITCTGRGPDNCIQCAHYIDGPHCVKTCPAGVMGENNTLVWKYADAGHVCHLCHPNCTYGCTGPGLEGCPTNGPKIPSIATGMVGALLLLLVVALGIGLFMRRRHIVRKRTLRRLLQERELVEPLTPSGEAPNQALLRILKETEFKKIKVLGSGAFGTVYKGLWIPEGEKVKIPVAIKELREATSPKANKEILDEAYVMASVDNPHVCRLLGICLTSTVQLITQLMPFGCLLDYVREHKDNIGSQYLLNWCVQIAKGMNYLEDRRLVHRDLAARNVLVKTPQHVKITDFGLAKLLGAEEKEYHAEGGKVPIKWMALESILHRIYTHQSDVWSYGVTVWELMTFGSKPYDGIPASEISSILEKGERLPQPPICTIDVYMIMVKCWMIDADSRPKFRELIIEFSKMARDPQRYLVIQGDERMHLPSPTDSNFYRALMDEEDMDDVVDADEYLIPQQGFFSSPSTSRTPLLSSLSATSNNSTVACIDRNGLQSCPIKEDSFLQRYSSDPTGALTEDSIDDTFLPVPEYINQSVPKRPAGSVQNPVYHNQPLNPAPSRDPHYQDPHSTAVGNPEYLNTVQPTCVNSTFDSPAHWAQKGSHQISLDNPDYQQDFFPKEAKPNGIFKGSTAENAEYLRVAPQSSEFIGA
For test [8], the target named is Follistatin-related protein 3 (Homo sapiens) (UniProt O95633). The experiment in a line: FSTL3 binders on small-molecule microarrays, primary screen, biochemical, small-molecule microarray, 635 nm fluorescence (AID 1105).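 Further: score merges emission near 667 nm and signal to noise per printed spot across three slides.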 To be noted: FSTL3 binding, higher = more signal.
Follistatin-related protein 3 (Homo sapiens), sequence (O95633 whole entry, looked up): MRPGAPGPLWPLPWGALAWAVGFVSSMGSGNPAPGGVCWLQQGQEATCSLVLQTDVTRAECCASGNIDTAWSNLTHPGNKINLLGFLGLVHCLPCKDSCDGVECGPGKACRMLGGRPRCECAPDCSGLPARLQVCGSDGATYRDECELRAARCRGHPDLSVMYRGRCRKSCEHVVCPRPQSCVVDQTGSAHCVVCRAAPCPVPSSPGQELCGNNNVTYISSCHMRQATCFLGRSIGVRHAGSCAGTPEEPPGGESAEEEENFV
For test [9], the target named is Dickkopf-related protein 1 (Homo sapiens) (UniProt O94907). Kind of test: DKK1 binders on small-molecule microarrays, primary screen, biochemical, small-molecule microarray, 635 nm fluorescence scan (AID 1106).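 Further: score merges emission near 667 nm with signal to noise over three replicate slides.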 To be noted: DKK1 binding, higher = more signal.
Dickkopf-related protein 1 (Homo sapiens), sequence (O94907 whole entry, looked up): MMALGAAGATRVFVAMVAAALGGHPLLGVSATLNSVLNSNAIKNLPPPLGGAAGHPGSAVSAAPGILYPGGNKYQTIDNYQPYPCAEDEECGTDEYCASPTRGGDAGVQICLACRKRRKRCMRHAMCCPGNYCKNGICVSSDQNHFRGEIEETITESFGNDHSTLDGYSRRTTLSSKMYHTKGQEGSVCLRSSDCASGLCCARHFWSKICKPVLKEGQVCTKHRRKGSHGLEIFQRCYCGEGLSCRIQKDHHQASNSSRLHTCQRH
The test system of test [10] is Inhibin beta A chain (activin A). Kind of test: INHBA (activin A) binders on microarrays, primary screen, biochemical, small-molecule microarray, 635 nm fluorescence scan (AID 1107).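 Further: mouse activin A protein probed at 4.33 µg/mL on printed slides; score merges bound-protein fluorescence near 667 nm with spot signal-to-noise.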 The settings on record: small-molecule microarray binding, higher = more signal.

`Cc1ccc(S[C@]2(C(=O)NC(C)C)CC(=O)N(C3CCCCC3)[C@@H]2c2ccc(CO)cc2I)cc1`: the composite z-score in test [1] was 1.16; in [2] it was 0.763; in test [3], 0.547; in test [5], 0.612; in test [6], 0.621; in [7], -0.242. For the same molecule, the results for the composite z-score in test [8], in test [9] and in [10] were 1.19, 0.205 and 0.0441, respectively. The z-score in [4] was -0.504 (inactive).

Take `Cc1ccc(S[C@]2(C(=O)NCCCN(C)C)CC(=O)N(Cc3ccccc3C(F)(F)F)[C@@H]2c2ccc(CO)cc2I)cc1`: the composite z-score in [1] is 1.18; in test [2], -0.473; in test [3], -0.464; in test [5], -0.54; in [6], -0.605; in [7], -1.04. In addition, the composite z-score is -0.402 in [8], -1.25 in [9] and 0.812 in test [10]. In [4], the z-score is -0.425 (inactive).

As to `COc1ccc(C#Cc2ccc3c(c2)[C@]2(C(=O)N3)[C@H](C(=O)O)[C@H]3C(=O)O[C@H](c4ccccc4)[C@H](c4ccccc4)N3[C@@H]2c2ccccc2OCCO)cc1`, the composite z-score in test [1] was 1.54; in test [2], -0.161; in test [3], -0.126; in [5], 1.16; in test [6], 1.31; in [7], 0.481. Also, the composite z-score was 0.509 in test [8], 0.301 in test [9] and -0.658 in test [10]. Besides, in test [4], the z-score was -2.14 (inactive).

As for `CCCCCC1=C2CNC(CC(C)C)(C(=O)OC)C=C2C(C)C1=O` (stereo not given), the composite z-score was 0.452 in [1]; 0.72 in [2]; 0.952 in [3]; 0.071 in [5]; -0.361 in test [6]; -0.73 in [7]. Further, the composite z-score in test [8] was -0.403; in [9], -0.756; in [10], 1.23. For the same molecule, in [4], the z-score was 5.08 (inactive).

Turning to `O=C(NCc1ccc(F)cc1)[C@H]1C[C@H]2C(=O)N3CCC[C@H]3C(=O)N2[C@H]1c1ccc(O)cc1`, the composite z-score was 0.605 in [1]; -0.294 in test [2]; -0.292 in [3]; -0.0335 in test [5]; -0.73 in test [6]; 0.192 in [7]. Moreover, the composite z-score in test [8] is -0.423; in [9] it was 0.889; in test [10], -0.964. Besides, the z-score in [4] is -1.62 (inactive).

Take `C#CCN1[C@@H](Cc2ccccc2)C(=O)O[C@H](Cc2ccccc2)[C@@H]1/C=C/C1CC1`: the composite z-score in test [1] is 0.345; in test [2], -0.251; in [3], -0.505; in test [5], 0.209; in test [6] it was 0.524; in [7], -0.333. For the same molecule, the composite z-score in [8] was determined as 0.22; in test [9] it was 0.156; in test [10] it was 0.781. In addition, the z-score in [4] is -0.29 (inactive).

Regarding `O=C1C2C=CC(C(O)C3CCCCC3)N(n3cnnc3)C2C(=O)N1Cc1ccccc1` (stereo not given), the composite z-score came out at 0.815 in test [1]; 0.224 in test [2]; 0.623 in test [3]; 1.16 in test [5]; 1.1 in test [6]; 0.0887 in test [7]. Further, the composite z-score is 1.21 in test [8], -0.0435 in test [9] and 1.13 in test [10]. In addition, the z-score in [4] was -1.3 (inactive).

In the case of `CN1C(=O)C2C=CC(C(O)c3ccc(-c4ccccc4)s3)N(NC(=O)OC(C)(C)C)C2C1=O` (stereo not given), the composite z-score was determined as 0.871 in test [1]; 0.625 in [2]; 1.04 in test [3]; 0.171 in test [5]; 0.484 in test [6]; 0.609 in test [7]. Also, the values for the composite z-score in test [8], in test [9] and in test [10] were 1.02, 0.207 and 0.86, respectively. Also, the z-score in test [4] is 2.11 (inactive).

For `COC(=O)[C@@]1(Cc2ccc(F)cc2)[C@H]2c3cc(C(=O)N4CCCC4)n(Cc4ccccn4)c3C[C@H]2CN1C(=O)c1ccccc1`, the composite z-score in [1] came to 0.919; in test [2], 0.757; in test [3], 1.08; in test [5], 0.426; in test [6], 0.453; in test [7], 0.214. The values for the composite z-score in [8], in [9] and in test [10] were 0.156, -0.398 and 0.855, respectively. In test [4], the z-score was -1.88 (inactive).

Take `COC(=O)[C@@]1(Cc2ccccc2)[C@H]2c3cc(C(=O)N(C)C)n(Cc4ccc(S(C)(=O)=O)cc4)c3C[C@H]2CN1C(=O)c1ccccc1`: the composite z-score in test [1] is 0.308; in test [2], 1.1; in [3], 1.22; in test [5], 0.648; in [6], 0.0903; in test [7], -0.366. Moreover, the composite z-score in test [8] was -0.0624; in [9], -0.618; in test [10], 0.749. The z-score in test [4] was 0.376 (inactive).

Consider `COCCOC(=O)N1C(=O)[C@@]2(c3ccccc31)[C@H](C(=O)N1CCN(c3ncccn3)CC1)[C@H]1C(=O)O[C@H](c3ccccc3)[C@H](c3ccccc3)N1[C@@H]2c1ccccc1OCCO`, for which the composite z-score is 1.33 in test [1]; -0.0994 in test [2]; -0.41 in test [3]; 1.17 in test [5]; 1.31 in test [6]; 0.575 in test [7]. The composite z-score in test [8] worked out at 1.15; in test [9], 0.778; in test [10], 0.888. In [4], the z-score is -1.05 (inactive).

As to `COc1ccc([Si](C)(C)[C@H]2[C@H](CCO)O[C@@]3(C(=O)N(Cc4cccc(N(C=O)c5ccccc5)c4)c4ccccc43)[C@@H]2C)cc1`, the composite z-score is 1.14 in test [1]; -0.305 in test [2]; -0.777 in test [3]; 1.33 in test [5]; 1.29 in test [6]; 0.406 in test [7]. Also, the composite z-score in test [8] was determined as 1.08; in test [9], 0.469; in test [10], 0.013. In test [4], the z-score was -1.53 (inactive).

For the molecule `COCCOC(=O)N1C(=O)[C@@]2(c3cc(C#CCC(C(=O)OC)C(=O)OC)ccc31)[C@H](C(N)=O)[C@H]1C(=O)O[C@H](c3ccccc3)[C@H](c3ccccc3)N1[C@@H]2c1ccc(O)cc1`, the composite z-score in [1] worked out at 1.09; in test [2] it was 0.235; in test [3] it was 0.283; in [5], 1.42; in test [6] it was 0.863; in test [7], 0.69. The figures for the composite z-score in [8], in [9] and in test [10] were 1, 0.938 and 0.187, respectively. Besides, in test [4], the z-score was -1.59 (inactive).

Take `Cc1ccccc1C(O)C1C=CC2C(=O)N(c3ccccc3)C(=O)C2N1Nc1ccccc1` (stereo not given): the composite z-score in test [1] is 1.37; in [2] it was 1.01; in test [3], 1.25; in test [5], 0.96; in [6] it was 0.65; in test [7] it was 0.0981. Moreover, the composite z-score was determined as 1.17 in [8], 0.0843 in test [9] and 1.45 in test [10]. Besides, in test [4], the z-score is -0.00177 (inactive).

Consider `N#Cc1ccc(NN2C(C(O)C3CC=CCC3)C=CC3C(=O)N(c4ccccc4)C(=O)C32)cc1` (stereo not given), for which the composite z-score is 0.602 in test [1]; 0.417 in test [2]; 0.728 in test [3]; 1.09 in test [5]; 0.79 in [6]; 1.44 in [7]. Further, the composite z-score was 1.38 in test [8], -0.141 in test [9] and 1.25 in [10]. The z-score in [4] is 1.6 (inactive).

`O=C1[C@H]2C=C(I)[C@H](C[C@@H]2OCCCCCCO)[C@@]12CO2`: the composite z-score is 0.525 in test [1]; -0.261 in [2]; 0.191 in [3]; 0.281 in test [5]; -0.454 in test [6]; 0.677 in test [7]. The composite z-score in test [8] was 1.39; in [9], 1.15; in [10], 1.43. The z-score in [4] is 0.0312 (inactive).
